Screen size: about 350,000 compounds; about 2,100 (0.6%) were called active. What follows is part of a selection rich in actives, with near analogues and random picks from the rest. Values without a mark were called inactive.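 Rule for the calls: active = inhibition of the ligand-induced calcium signal above about 50% at the single tested concentration (limit read from the data); inactive = the rest.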
Assay: antagonists of CRF-BP/CRF-R2 complex, primary screen, cell-based, HEK293, calcium dye fluorescence, uHTS (AID 588475)
Settings: CRF-induced calcium fluorescence, at 11.8 µM, active compounds read high

Row | SMILES | inhibition
1 | COc1cc(/C=C(/NC(=O)c2ccc(Cl)cc2Cl)C(=O)O)cc(OC)c1OC | -5.5%
2 | CN(C(=O)CCNC(=O)Cn1ccc2ccccc2c1=O)c1ccc(Br)cc1 | 1.39%
3 | CCOc1ccc(N(CC(=O)Nc2ccccc2F)S(=O)(=O)c2c(C)[nH]c(=O)[nH]c2=O)cc1 | -6.15%
4 | Cc1cc(C)cc(C(=O)NC(CC(N)=O)c2ccc(N3CCC(N4CCCCC4)CC3)c([N+](=O)[O-])c2)c1 (centres undefined) | 14.9%
5 | CCOc1ccc(NC(=S)NC(=O)/C=C/c2ccc(OC)cc2)c([N+](=O)[O-])c1 | -8%
6 | Cn1nc(-c2ccccc2)c2cc([N+](=O)[O-])ccc21 | -1.55%
7 | Cn1nnc2cc(C(=O)NCCC3=CCCCC3)ccc21 | 69% (active)
8 | O=C1N=C(N2CCc3ccccc3C2)S/C1=C\c1ccc(O)cc1 | 16.8%
9 | COc1ccc(S(=O)(=O)N2CCOCC2)cc1NC(=O)CC1CC2CCC1C2 (centres undefined) | 80.4% (active)
10 | COC(=O)C1=CN(Cc2ccc(OC)cc2)C=C(C(=O)OC)C1c1ccc(O)c(OC)c1 | -26.4%
11 | COc1cccc(NC(=S)NC(=O)c2c(Cl)c(C)nn2C)c1 | -4.16%
12 | COc1cccc(OC)c1C(=O)N1CCN(Cc2ccccc2F)CC1 | 24.1%
13 | Nc1nc(SCC(=O)Nc2cc(C(F)(F)F)ccc2Cl)[nH]c(=O)c1NC(=O)c1ccco1 | 0.81%
14 | CCOP(=O)(OCC)C(Nc1cccc(C)c1)c1ccc(F)cc1 (centres undefined) | -6.82%
15 | O=C(Nc1ccc(S(=O)(=O)N2CCOCC2)cc1)c1ccc2ncsc2c1 | 1.25%
16 | CC1CC(C)CN(C(=O)CCNC(=O)Cn2cnc3ccccc3c2=O)C1 (centres undefined) | -2.21%
17 | CN(Cc1ccc(CNC[C@H]2O[C@@H](n3cnc4c(N)ncnc43)[C@H](O)[C@@H]2O)o1)S(C)(=O)=O | 15.6%
18 | Cc1cc([N+](=O)[O-])ccc1NS(=O)(=O)c1ccccc1 | 17.8%
19 | Cc1cc([N+](=O)[O-])ccc1NCc1cccc([N+](=O)[O-])c1 | 34.2%
20 | O=C(O)CC(SCC(=O)Nc1ccc(Br)cc1)C(=O)O (centres undefined) | 57.3% (active)

Row | SMILES | inhibition
21 | COc1ccc(S(=O)(=O)N2CCOCC2)cc1NC(=O)CSc1cc(C)ccc1C | 1.57%
22 | COCCNC(=O)c1ccc(-n2c(SCc3cccnc3)nc3ccccc3c2=O)cc1 | -8.33%
23 | O=C(CSc1nnc(CNC(=O)c2ccc(F)cc2)o1)Nc1ccc2c(c1)OCO2 | -5.95%
24 | CCc1ccc(N2CC(C(=O)N3CCCCCC3)CC2=O)cc1 (centres undefined) | -21.4%
25 | Cc1cc(C(=O)OCC(=O)Nc2nccs2)c2ccccc2n1 | 8.78%
26 | C=CCOc1ccc(/C=C2\SC(=S)N(CCC(=O)O)C2=O)cc1 | 53.9% (active)
27 | COc1ccc(CC(NC(C)=O)C(=O)NC2CCN(C(=O)c3ccc(Cl)cc3)CC2)cc1 (centres undefined) | 13.1%
28 | COC(=O)c1ccc(CSc2nc3ccccc3c(=O)n2-c2cccc(OC)c2)o1 | 76.5% (active)
29 | Cc1nn(-c2ccccc2)c(Cl)c1/C=C/C(=O)c1ccc(O)cc1 | 57.7% (active)
30 | O=C(C1CC(=O)N(c2ccc(Br)cc2)C1)N1CCCC1 (centres undefined) | 76.7% (active)
31 | Cc1ccccc1-n1c(SCC(=O)Nc2cccc3ccccc23)nc(O)cc1=O | -4.41%
32 | COc1ccc(Cl)cc1NC(=O)CN(C)C(=O)c1cc2ccccc2cc1OC | 9.16%
33 | O=C(NC(Nc1nc2ccc([N+](=O)[O-])cc2s1)(C(F)(F)F)C(F)(F)F)c1ccccc1 | 56.4% (active)
34 | O=C(CCCn1c(=O)c2sccc2n(CC(=O)NCC2CCCO2)c1=O)NCc1ccco1 (centres undefined) | -17.3%
35 | Cc1cc(C)c2c(=O)[nH]c(SCC(=O)Nc3ccc(Br)cc3)nc2n1 | -6.59%
36 | CN1CCN(C2=NCCO2)CC1 | 0.22%
37 | OCC1OC(n2cnc3c(N4CCCC4)ncnc32)C(O)C1O (centres undefined) | -7.64%
38 | COc1ccc([N+](=O)[O-])cc1N(CC(O)CN(CC(C)C)CC(C)C)S(=O)(=O)c1ccc(C)cc1 (centres undefined) | -23.4%
39 | O=C(c1[nH]ncc1-c1ccc(Cl)cc1)C1CO1 (centres undefined) | 98.5% (active)
40 | COc1cc(OC)cc(C(=O)Nc2ncc3c(n2)CC(C)(C)CC3=O)c1 | 20%

Row | SMILES | inhibition
41 | COc1ccccc1-n1c(C)nc2cc(C(=O)NCc3ccc4c(c3)OCO4)ccc21 | 20.9%
42 | CC(C)OP(=O)(OC(C)C)C(Nc1ccccc1)c1cccc([N+](=O)[O-])c1 (centres undefined) | -23.4%
43 | S=c1[nH]nc(-c2ccc(Cl)cc2)n1CC1CCCO1 (centres undefined) | 19%
44 | COc1cccc(CNC(=O)CCN2C(=S)NC(C)(C)CC2C)c1 (centres undefined) | 3.81%
45 | O=C(CN1CCOC1=O)N1CCCC(Nc2ccc(F)c(F)c2)C1 (centres undefined) | 0.32%
46 | COC(=O)c1ccc(COc2ccc(C#N)cc2)o1 | 10.2%
47 | CC1CC(C)CN(C(=O)C2CC(=O)N(c3ccc(F)cc3)C2)C1 (centres undefined) | -0.72%
48 | Nc1ncnc2c1ncn2[C@@H]1O[C@H](CNS(=O)(=O)c2ccc(-c3ccno3)s2)[C@@H](O)[C@H]1O | 3.06%
49 | COC(=O)Cn1cnc2scc(-c3ccc(C)c(C)c3)c2c1=O | 0.19%
50 | CCS(=O)(=O)C1=NSC2=NC(=O)/C(=C\c3cc(C)n(-c4cccc(OC)c4)c3C)C(=N)N21 | 81.8% (active)
51 | COc1ccccc1N(C)C(=O)c1cc(S(=O)(=O)N2CCc3ccccc32)cn1C | -4.87%
52 | CC(C)[C@H](NC(=O)N1CCn2c1nc1ccccc12)C(=O)NCc1ccc2c(c1)OCO2 | -3.94%
53 | CCc1ccc(CN(C)C(C)C(=O)Nc2ccc(S(=O)(=O)N3CCCC3)cc2)cc1 (centres undefined) | -10.1%
54 | Cc1ccccc1N1CCN(C2CCCN(C(=O)c3ocnc3C)C2)CC1 (centres undefined) | 1%
55 | CCOc1ccc(NC(=O)CCC(=O)NNC(=O)NC2CCCCC2)cc1 | 9.93%
56 | COc1ccc(S(=O)(=O)N2CCN(C(=O)c3cccs3)CC2)cc1OC | 22.7%
57 | C/C(=N/NC(=O)CSc1ccccn1)c1ccc([N+](=O)[O-])cc1 | 1.41%
58 | OC(C#CCN1CCOCC1)(c1ccccc1)C1CCCCC1 (centres undefined) | -6%
59 | CC1(C)CC(=O)C(N=Nc2c(F)cccc2F)=C(O)C1 | 14.8%

Reference: PubChem BioAssay AID588475 (Sanford-Burnham Center for Chemical Genomics, 2011)
